tim23-1 inh: growth inhibitors of tim23-1 mutant yeast, primary screen, luminescence, uHTS; S. cerevisiae tim23-1 growth, BacTiter-Glo luminescence, 24 h; inhibition, % at 20 µM; AID 463212, 2010; hit rate 1.3% among 330,000;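 active = growth inhibition of the mutant yeast at or above 50%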;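 also: temperature-sensitive mutant grown at 25 °C; plate controls were DMSO-treated mutant yeast for no effect and medium wells lacking yeast for full effect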
SUMO Mot1 rescue: yeast Mot1-301 growth rescue at high temperature, primary screen, SUMOylation pathway inhibitor project, S. cerevisiae, ATP luminescence, 38.5C | S. cerevisiae Mot1-301 growth rescue; percent above DMSO median, 100 means doubled | growth rescue, % at 18.8 µM | hit rate 1% among 320,000;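 active = every valid replicate shows activation above 250% relative to neutral control wells; inactive = the rest, any valid replicate at or below 250%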;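 also: OY570 slx delta 5 strain wells were the positive control but not used for scaling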
PfHsp90 yeast 2: growth inhibition of PfHsp90-expressing yeast, primary screen, antimalarial PfHsp90 inhibitor project, S. cerevisiae, BacTiter-Glo luminescence, single point, set 2; BacTiter-Glo ATP, 48 h; yeast lacking PDR1 and PDR3 efflux regulators; inhibition, % at 9.4 µM; hit rate 0.32% among 310,000;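 active = every replicate shows inhibition above about 80%, whatever the replicate mean, limit read from the data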;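 also: 0% = DMSO neutral controls and 100% = 20 µM radicicol positive controls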
tim10-1 inh: growth inhibitors of tim10-1 mutant yeast, primary screen, luminescence, uHTS. hit rate 2.2% among 330,000. inhibition, % at 20 µM. S. cerevisiae tim10-1 ts strain growth, BacTiter-Glo, 24 h;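 active = inhibition of at least 40%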;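 also: mutant grown at 25 °C; 0% = DMSO wells with yeast and 100% = wells holding no yeast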
TIM10 inh: growth inhibitors of isogenic TIM10 control yeast, primary screen, counter-screen for tim10-1 yeast inhibitor project, luminescence, uHTS; S. cerevisiae TIM10 strain growth, BacTiter-Glo luminescence, 24 h; inhibition, % at 10 µM; hit rate 1.4% among 330,000;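 active = inhibition of 40% or more at the single tested concentration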;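 also: wild-type TIM10 isogenic control strain grown at permissive 25 °C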
* hit, by the source's call. In the library only some 4.4% were active in any assay of this set; here they are far more common.

How did CC(C)(C)C(=O)NC(=S)N1CCc2ccccc21 do in these assays?
tim23-1 inh: 2.8; SUMO Mot1 rescue: -7.6; PfHsp90 yeast 2: 15.7; tim10-1 inh: 11.9; TIM10 inh: 3.0

Results for CCNC(=S)N/N=C1\CCCCc2ccccc21 ?
tim23-1 inh: 46.4; SUMO Mot1 rescue: -3.7; PfHsp90 yeast 2: -17.9; tim10-1 inh: 30.7; TIM10 inh: 16.7

Results for CCOc1ccc(S(=O)(=O)N2CCN(Cc3ccc4c(c3)OCO4)CC2)cc1Cl ?
tim23-1 inh: 19.8; SUMO Mot1 rescue: 386.1*; PfHsp90 yeast 2: -6.8; tim10-1 inh: 17.9; TIM10 inh: -2.9

What do the screens show for `CCOc1cc(-c2nc3n(c(=O)c2C#N)CCS3)ccc1O`?
tim23-1 inh: 5.6; SUMO Mot1 rescue: -0.5; PfHsp90 yeast 2: -3.1; tim10-1 inh: -1.8; TIM10 inh: 15.3

Results for COc1ccc(Nc2nc(-c3sc(N)nc3C)cs2)cc1 ?
tim23-1 inh: 15.9; SUMO Mot1 rescue: -28.8; PfHsp90 yeast 2: -4.7; tim10-1 inh: 13.8; TIM10 inh: 7.0

Results for O=C(C[C@@H]1C/C=C\CC[C@H](Cc2ccc(F)cc2)C(=O)OC[C@@H]2CCCN2C1=O)NCCO ?
tim23-1 inh: 2.2; SUMO Mot1 rescue: -14.4; PfHsp90 yeast 2: -1.9; tim10-1 inh: -6.8; TIM10 inh: 0.4

How did COc1cc(CNC(=O)c2cnc(C)cn2)cc(OC)c1 do in these assays?
tim23-1 inh: -0.3; SUMO Mot1 rescue: -1.4; PfHsp90 yeast 2: 3.5; tim10-1 inh: -5.1; TIM10 inh: 1.7

How did O=c1oc2ccccc2c(O)c1Cc1cc(Cl)c2cccnc2c1O do in these assays?
tim23-1 inh: 8.4; SUMO Mot1 rescue: -23.9; PfHsp90 yeast 2: 90.0*; tim10-1 inh: 19.2; TIM10 inh: 5.0

What do the screens show for `CC[C@H](C)[C@H]1CNC(=S)N1CC1CCN(CCCC2CCCC2)CC1`?
PfHsp90 yeast 2: 6.1

Results for CC1CCc2c(sc(NC(=O)c3c([N+](=O)[O-])cnn3C)c2C(N)=O)C1 (centres undefined) ?
tim23-1 inh: 11.1; SUMO Mot1 rescue: 5.4; PfHsp90 yeast 2: -21.9; tim10-1 inh: 19.1; TIM10 inh: 12.9

How did CCC(C(=O)NCc1ccc(F)cc1)N(Cc1cccs1)C(=O)c1snc(C(N)=O)c1N (centres undefined) do in these assays?
tim23-1 inh: 13.3; SUMO Mot1 rescue: -14.3; PfHsp90 yeast 2: 9.8; tim10-1 inh: 8.3; TIM10 inh: -10.2

What do the screens show for `CCc1ccccc1NC(=O)CSc1ccsc1[N+](=O)[O-]`?
tim23-1 inh: 9.1; SUMO Mot1 rescue: 72.6; PfHsp90 yeast 2: 13.3; tim10-1 inh: 4.4; TIM10 inh: 7.2

Results for O=C(N/N=C/c1ccccc1[N+](=O)[O-])C(=O)N1CCCC1 ?
tim23-1 inh: 6.1; SUMO Mot1 rescue: 355.2*; PfHsp90 yeast 2: -29.9; tim10-1 inh: 4.3; TIM10 inh: 1.5

Results for O=[N+]([O-])c1ccc(S(=O)(=O)N2CCN(C3CCN(Cc4ccccc4)CC3)CC2)cc1 ?
tim23-1 inh: -8.7; SUMO Mot1 rescue: 379.3*; PfHsp90 yeast 2: 14.1; tim10-1 inh: -42.6; TIM10 inh: -1.9

How did Cc1cc(C)cc(OCC(O)CN2CCN(Cc3ccc4c(c3)OCO4)CC2)c1 (centres undefined) do in these assays?
tim23-1 inh: -1.2; SUMO Mot1 rescue: 310.0*; PfHsp90 yeast 2: 27.6; tim10-1 inh: -10.7; TIM10 inh: 10.6

What do the screens show for `CCOCCn1ccc2c(OCC(=O)NCCc3ccc(OC)c(OC)c3)cccc2c1=O`?
tim23-1 inh: 16.4; SUMO Mot1 rescue: -9.8; PfHsp90 yeast 2: -11.9; tim10-1 inh: 16.7; TIM10 inh: 9.4

How did O=C(CNC(=O)c1ccccc1F)NCCc1ccccc1F do in these assays?
tim23-1 inh: -6.9; SUMO Mot1 rescue: -3.3; PfHsp90 yeast 2: 10.6; tim10-1 inh: -0.5; TIM10 inh: -8.2

How did CN(C)c1ccc(-c2cc(O)c3ncccc3c2)cc1 do in these assays?
tim23-1 inh: 5.4; SUMO Mot1 rescue: -20.1; PfHsp90 yeast 2: 101.2*; tim10-1 inh: 19.1; TIM10 inh: -7.7

Results for Cc1ccc2[nH]c(C(F)(F)F)cc(=O)c2c1 ?
tim23-1 inh: 5.8; SUMO Mot1 rescue: 342.5*; PfHsp90 yeast 2: 16.6; tim10-1 inh: -0.6; TIM10 inh: 2.4

What do the screens show for `O=C(NNC(=O)c1cc(Br)c(Br)s1)c1csc(N2CCOCC2)n1`?
tim23-1 inh: 9.4; SUMO Mot1 rescue: 346.6*; PfHsp90 yeast 2: -40.8; tim10-1 inh: 7.7; TIM10 inh: 13.4

What do the screens show for `Cn1c(=N)c(S(=O)(=O)c2ccccc2)cc2c(=O)n3ccccc3nc21`?
tim23-1 inh: 12.4; SUMO Mot1 rescue: 311.0*; PfHsp90 yeast 2: 2.8; tim10-1 inh: -1.5; TIM10 inh: 1.0

What do the screens show for `CC(NC(=O)COc1ccc(Br)cc1)C(=O)O` (centres undefined)?
tim23-1 inh: 11.5; SUMO Mot1 rescue: -30.7; PfHsp90 yeast 2: 19.4; tim10-1 inh: -5.3; TIM10 inh: 8.9

How did COc1ccc(N(C(=O)c2ccco2)C(C(=O)NC2CCCC2)c2ccncc2)cc1OC (centres undefined) do in these assays?
tim23-1 inh: -10.3; SUMO Mot1 rescue: 275.2*; PfHsp90 yeast 2: -8.4; tim10-1 inh: -26.3; TIM10 inh: 7.7

Results for COc1ccc(NC(C)=O)cc1NC(=O)CSc1nc2ncccc2[nH]1 ?
tim23-1 inh: -1.9; SUMO Mot1 rescue: 330.6*; PfHsp90 yeast 2: -9.1; tim10-1 inh: -8.7; TIM10 inh: -8.6

Results for CCCCNC(=O)CSc1nnc(-c2cccc(S(=O)(=O)N3CCOCC3)c2)o1 ?
tim23-1 inh: -1.1; PfHsp90 yeast 2: 10.0; tim10-1 inh: -1.4; TIM10 inh: -8.1

Results for CSCC[C@H](NC(=O)N1CCn2c1nc1ccccc12)C(=O)N1CCCCC1 ?
tim23-1 inh: 0.8; SUMO Mot1 rescue: -3.3; PfHsp90 yeast 2: -1.5; tim10-1 inh: 1.2; TIM10 inh: 0.9

What do the screens show for `Cc1cc([N+](=O)[O-])cnc1NC(C)c1ccccc1` (centres undefined)?
tim23-1 inh: 15.7; SUMO Mot1 rescue: 330.1*; tim10-1 inh: 20.6; TIM10 inh: 8.4

How did OCCCn1c(C2CCCN2c2nc(-c3ccc(F)cc3)cs2)nc2cc(Cl)c(Cl)cc21 (centres undefined) do in these assays?
tim23-1 inh: 4.2; SUMO Mot1 rescue: 1.6; PfHsp90 yeast 2: 106.8*; tim10-1 inh: 17.9; TIM10 inh: -2.8

What do the screens show for `CN(C)C(=O)N1CCN(S(=O)(=O)c2ccc3ccccc3c2)CC1`?
tim23-1 inh: 15.9; SUMO Mot1 rescue: -23.0; PfHsp90 yeast 2: -9.1; tim10-1 inh: 4.4; TIM10 inh: 0.6

How did O=c1c2ccccc2nc(SCc2nnc(-c3ccccc3Br)o2)n1-c1ccccc1 do in these assays?
tim23-1 inh: 22.6; SUMO Mot1 rescue: 35.3; PfHsp90 yeast 2: -18.3; tim10-1 inh: -12.9; TIM10 inh: 4.3
